Results reported in ChEMBL document CHEMBL3988442, “University of Dundee, Small-Polar-MMV Screening Library” (2021).
Among all 38,000 compounds or so, about 1,200 (3.2%) showed an effect of 50% or more. The median lay at about -58%. For the sample, strong results were picked, then their nearest neighbours and some compounds at random.

System: Plasmodium falciparum
Assay: Calibr Malaria Delayed Death Assay SOP
Type: functional, organism-based
Design: scale not given: in the data most compounds retested in dose-response had high values
Details: concentration 4.99e-06 (unit not given; other assays of the set use mol/L)

Row | Structure (SMILES) | Percent Effect
1 | O=C(O)C(F)(F)F.O=C(O)C(F)(F)F.c1cncc(OC[C@@H]2CCC[C@@]23CN(Cc2nccs2)CCO3)c1 | -94.41%
2 | O=C(O)C(F)(F)F.c1ccc(NC[C@@H]2CCC[C@@H]3CN(c4ncccn4)C[C@@H]32)nc1 | 71.6%
3 | CC(=O)N(c1ccc(C)cc1)c1nc(CN2CCCC(C)C2)cs1 (stereo not given) | 82.35%
4 | CCC[C@H]1CN(C(=O)c2ccc3[nH]c(CO)nc3c2)C[C@@H]1N | -26.19%
5 | CC(=O)N(c1ccc(C)cc1)c1nc(CN2CCCCC2C)cs1 (stereo not given) | 61.62%
6 | CCCSc1nn(CCN(C)C)c2nc3sc(C)c(CC)c3c(=O)n12 | 46.83%
7 | CCn1ccnc1CNCC(c1ccc(C)s1)N1CCOCC1 (stereo not given) | 52.86%
8 | Fc1ccc(CN2CCC3(CCN(Cc4nccs4)CC3)C2)cc1.O=C(O)C(F)(F)F.O=C(O)C(F)(F)F | 56.57%
9 | CN(C)Cc1nnc2n1CCN(Cc1ccccn1)CC2 | -1.592%
10 | COCC1c2c(cnn2C)CCN1C(=O)c1cccn1C.O=C(O)C(F)(F)F (stereo not given) | -111.1%
11 | CN1CCN(c2ccc(Cl)cc2NC(=O)c2ccco2)CC1 | 41.12%
12 | O=C1NCCCC12CCN(S(=O)(=O)N1CCOCC1)C2 (stereo not given) | -32.12%
13 | CC(C)CNC(=O)N1C[C@H]2C[C@H](C(=O)NCc3ccccc3)[C@@H](C1)O2 | -25.06%
14 | CCN1CCN(C2CCN(Cc3nnc(C(C)C)o3)CC2)C1=O | -127.6%
15 | CC(C)NC(=O)N1CCN(C(=O)c2ccco2)CC2(CC(=O)N(C)C2)C1 (stereo not given) | -8.212%
16 | CC(C(N)=O)N(C)Cc1ccccc1C(F)(F)F (stereo not given) | -7.943%
17 | CCc1nnc2n1CCN(C(=O)C1CCC(n3cccc3)CC1)C2 (stereo not given) | -12.54%
18 | Cc1nc(C2CCCN2C(=O)CCCn2cncn2)no1 (stereo not given) | -14.54%
19 | COc1ccccc1S(=O)(=O)NCC(c1cccn1C)N(C)C (stereo not given) | 10.47%
20 | Cc1cc(C[C@@H]2CCC[C@H]2NCc2ccc(C(F)(F)F)cc2)on1.O=C(O)CC(O)(CC(=O)O)C(=O)O | -14.83%
21 | c1cc2occc2c(N2CCCC(c3nncn3C3CC3)C2)n1 (stereo not given) | -31.64%
22 | COCCC1COC2(CCN(C(=O)c3cccn3C)CC2)C1 (stereo not given) | -157.5%

Row | Structure (SMILES) | Percent Effect
23 | Cl.Cl.O[C@@H]1C[C@@](CNCc2ccc(F)cc2)(COc2cccnc2)C[C@@H]1O | 40.62%
24 | CN(C)c1cc(C(=O)NCC2(c3ccc(F)cc3)CC2)ccn1 | -97.96%
25 | Cc1cnc(N2CCC(OCCN3CCCCC3)C2)nc1C (stereo not given) | 23.23%
26 | CCn1cc(-c2cc(C(F)F)n3nc(CC(=O)O)nc3n2)cn1 | -21.51%
27 | Cn1cc(C[C@H]2[C@H](O)CCN2Cc2ccncc2)cn1.O=C(O)C(F)(F)F.O=C(O)C(F)(F)F | -36.65%
28 | CCC(CO)N(CC=C(C)C)Cc1ccsc1 (stereo not given) | 20.66%
29 | CC(O)CCN(C)S(=O)(=O)Cc1ccc(Br)cc1 (stereo not given) | -27.23%
30 | CCC(CNC1CCN(C(=O)N(C)C)CC1)Oc1ccccc1C (stereo not given) | 72.22%
31 | Cc1ccccc1N1CCN(CCS(=O)(=O)c2ccc(Br)cc2)CC1 | -132.7%
32 | COc1cc(CNc2ccc(C)c(Cl)c2)ccc1OCC(N)=O | -61.06%
33 | COC(C)Cc1nc(-c2cnn3c(C)cc(C)nc23)no1 (stereo not given) | -0.05951%
34 | COc1cccc([C@@H]2CCN(Cc3cn(C)c4ccccc34)C[C@H]2O)c1 | 77.7%
35 | c1ccc(-c2nc(CNC3CCc4ncnn4C3)no2)cc1 (stereo not given) | -138.7%
36 | Cc1cc(Cl)ccc1C(=O)N1C[C@H](C2CC2)[C@@H](N)C1 | 60.81%
37 | CC(C)Nc1cc(N2CCC(n3cc(CCO)nn3)CC2)ncn1 | -78.28%
38 | CC[C@]12CN3C[C@](CC)(CN(C1)C3c1[nH]c(=O)[nH]c(=O)c1C)C2=O (stereo not given in full) | -91.51%
39 | COc1cc(CN2CCCC2c2cccc(F)c2)cc(OC)c1OC (stereo not given) | 25.35%
40 | Cc1nc2sccn2c1CNc1ccc(C(=O)O)cc1 | -70.26%
41 | O=S(=O)(CCCN1CCCC1Cn1cncn1)c1ccccc1 (stereo not given) | -135.1%
42 | Cc1cnn(CCCNC(=O)NCCS(=O)(=O)Nc2ccccc2)c1 | -111.9%
43 | COc1ccccc1C(C)(C)NCc1ccc(C)o1 | 77.27%
44 | CCc1cnc2c(c1NCc1ccc(OC)cc1)c(=O)n(C)c(=O)n2C | -5.547%

Row | Structure (SMILES) | Percent Effect
45 | CN(CCOCC(F)(F)F)CC1CCN(CCO)CC1 | 17.18%
46 | CC(C)(C)c1ccc(C2(C(=O)NCCCS(C)(=O)=O)CC2)cc1 | -66.39%
47 | CCN1CC2(CC1=O)CN(C(C)=O)CCN(C(=O)NC)C2 (stereo not given) | -42.52%
48 | CS(=O)(=O)NCc1nnc2n1CCN(Cc1cccnc1)C2 | -124.8%
49 | CC(C)n1ncc2c1NC(=O)CC21C(=O)Nc2c(Cl)cc(Br)cc21 (stereo not given) | -58.13%
50 | O=C(NCCc1nccs1)N1CCC(n2cccc2)CC1 | -128.4%
51 | Cc1ccc(S(=O)(=O)N2CCN(Cc3ccncc3)CC2)c(Cl)c1 | 0.628%
52 | Cn1cnc(C(=O)N2CC3(CCN(S(=O)(=O)c4ccccc4)C3)C2)c1 | 9.335%
53 | COc1ccc(C(C(=O)O)N(C)CCN2CCCC2)cc1F (stereo not given) | -71.16%
54 | Cc1nc(-c2cccc(C(=O)O)c2)cc(C2CCCN(C(C)C)C2)n1 (stereo not given) | -116.2%
55 | CC(CN1CCOCC1)NC(=O)NCCc1ccc(Cl)s1 (stereo not given) | -56.29%
56 | CCC[C@H]1CN(S(=O)(=O)c2cc(C)ccc2C)C[C@@H]1N | 67.41%
57 | COCCN1CC2(CCCN(c3ncc(Cl)cc3F)C2)CCC1=O (stereo not given) | -14.43%
58 | CCOc1ccc(Cl)cc1CNCCCn1ccnc1 | 51.78%
59 | Cl.Cn1ncc2c1CCCC2NCc1cccc(F)c1 (stereo not given) | 10.36%
60 | Cc1cnn(C2CN(CC(=O)NCCc3cccs3)C2)c1 | -35.32%
61 | CCS(=O)(=O)CCNC(=O)NC(C)c1cc(C)sc1C (stereo not given) | -122.2%
62 | Cc1nc2c(c(NC3CCN(Cc4cccnc4)CC3)n1)CCNCC2 | -53.07%
63 | CCn1c(C)nnc1Sc1nn2cc(C)nc2s1 | -124.9%
64 | CC(=O)c1ccc(NC(=O)C(NC(=O)Nc2ccccc2)C(C)C)cc1 (stereo not given) | -29.84%
65 | O=C(Nc1cnccn1)[C@H]1CC[C@@H]2[C@@H](CCN2Cc2ccccn2)O1.O=C(O)C(F)(F)F | -97.13%
